Compounds without any hit were thinned out: in the full panel of roughly 83,000, 20% have a hit.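 A percent growth of 40 corresponds to 60% growth inhibition; 0 means no net growth; -100 means all cells died. Active threshold: below 10.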 Active and inactive are the calls of the source.
What was measured:
Experiment in all cases: NCI-60 one-dose screen, 48 h (100 = growth as untreated, 0 = no growth, -100 = all killed)
Settings in all cases: 10 µM unless noted
HCT-15 colon = tested on: HCT-15 colon
HT29 colon = tested on: HT29 colon
SNB-75 CNS = tested on: SNB-75 CNS
SNB-19 CNS = tested on: SNB-19 CNS
U251 CNS = tested on: U251 CNS
PC-3 prostate = tested on: PC-3 prostate
SK-MEL-5 melanoma = tested on: SK-MEL-5 melanoma
LOX IMVI melanoma = tested on: LOX IMVI melanoma
SK-MEL-28 melanoma = tested on: SK-MEL-28 melanoma

Measured: growth

COc1cccc(-c2nn(-c3ccccc3)cc2-c2ccnc(NCCCNS(=O)(=O)c3ccc(Br)cc3)c2)c1
inactive: HCT-15 colon 42.5% | SNB-75 CNS 75.2% | SNB-19 CNS 60.2% | U251 CNS 40.2% | PC-3 prostate 26.4% | SK-MEL-5 melanoma 39.9% | LOX IMVI melanoma 56.6%
active: HT29 colon 9.65%

Fc1ccc(Nc2nc(Nc3ccc(-c4nc5ccccc5[nH]4)cc3)nc(N3CCCC3)n2)cc1
inactive: HT29 colon 36.1% | SNB-75 CNS 65.4% | SNB-19 CNS 103% | U251 CNS 55.8% | PC-3 prostate 33.8% | SK-MEL-5 melanoma 87%
active: HCT-15 colon -8.99% | LOX IMVI melanoma 3.18%

COC(=O)[C@]12CC[C@@H](C)[C@H](C)[C@@H]1C1=CC(=O)[C@@H]3[C@@]4(C)C[C@@H](O)[C@H](O)[C@@]5(C)COC(=C45)C[C@@]3(C)[C@]1(C)CC2
inactive: HCT-15 colon 26.5% | HT29 colon 27.4% | SNB-75 CNS 32.8% | SNB-19 CNS 60.8% | U251 CNS 39.5% | PC-3 prostate 49.2% | SK-MEL-5 melanoma 41.3% | LOX IMVI melanoma 57%

COc1cccc(-c2nn(-c3ccccc3)cc2-c2ccnc(NCCNS(=O)(=O)c3ccccc3)c2)c1
inactive: HCT-15 colon 20.3% | HT29 colon 16.9% | SNB-75 CNS 67.7% | SNB-19 CNS 42.6% | U251 CNS 34.8% | PC-3 prostate 17.5% | SK-MEL-5 melanoma 17.1% | LOX IMVI melanoma 41%

COc1ccc(-c2nc3c(c(C)nn3-c3ccc(F)cc3)c(=O)[nH]2)cc1
inactive: HCT-15 colon 83% | HT29 colon 58.6% | SNB-75 CNS 11.1% | SNB-19 CNS 75% | U251 CNS 44% | PC-3 prostate 78.1% | SK-MEL-5 melanoma 79.1% | LOX IMVI melanoma 75.2% | SK-MEL-28 melanoma 96.8%

Fc1ccc2c(c1)c(-c1nc(-c3c[nH]c4ncccc34)cs1)cn2CCCN1CCCCC1
active: HCT-15 colon -8.44% | HT29 colon -38.4% | SK-MEL-5 melanoma -52% | SK-MEL-28 melanoma -68.3%
inactive: SNB-75 CNS 64% | SNB-19 CNS 60.1% | U251 CNS 24.9% | PC-3 prostate 47.9% | LOX IMVI melanoma 44%

Cc1cc(N(CCCNc2ccnc3cc(Cl)ccc23)Cc2ccco2)nc(N2CCN(C)CC2)n1
inactive: HCT-15 colon 16.9% | HT29 colon 12.4% | SNB-75 CNS 68.7% | SNB-19 CNS 58.2% | U251 CNS 28.6% | PC-3 prostate 51.5%
active: SK-MEL-5 melanoma -42.6% | LOX IMVI melanoma 0.725% | SK-MEL-28 melanoma -75.2%

COC(=O)[C@]12CC[C@@H](C)[C@H](C)[C@@H]1C1=CC[C@@H]3[C@@]4(C)C[C@@H](OC(C)=O)[C@H](O)[C@@](C)(CO)[C@@H]4[C@H](O)C[C@@]3(C)[C@]1(C)CC2
active: HCT-15 colon -94.5% | HT29 colon -95.4% | SNB-75 CNS -83.1% | SNB-19 CNS -71.7% | U251 CNS -84.1% | PC-3 prostate -100% | SK-MEL-5 melanoma -98.5% | LOX IMVI melanoma -100% | SK-MEL-28 melanoma -86%

CSc1ccc(N(C)c2nc(C)nc3c2CCC3)cc1
active: HCT-15 colon 7.62% | HT29 colon -9.35% | SK-MEL-5 melanoma -38.2%
inactive: SNB-75 CNS 35.1% | SNB-19 CNS 38.1% | U251 CNS 12.1% | PC-3 prostate 20.1% | LOX IMVI melanoma 10.2%

COC(=O)[C@]12CC[C@@H](C)[C@H](C)[C@@H]1C1=CC[C@@H]3[C@@]4(C)C=C(O)C(=O)C(C)=C4CC[C@@]3(C)[C@]1(C)CC2
inactive: HCT-15 colon 25.2% | HT29 colon 11.7% | SNB-75 CNS 63% | SNB-19 CNS 59.9% | U251 CNS 43.4% | PC-3 prostate 12.7% | SK-MEL-5 melanoma 29.5% | LOX IMVI melanoma 16.5%

N#CCCCCCn1c2ccccc2c2c3[nH]c(=O)[nH]c(=O)c3c3c4ccccc4n(CCCCCC#N)c3c21
inactive: HCT-15 colon 86.6% | HT29 colon 27% | SNB-75 CNS 26.3% | SNB-19 CNS 55.6% | U251 CNS 28.9% | PC-3 prostate 64.3% | SK-MEL-5 melanoma 28.6% | LOX IMVI melanoma 31.9%

CCC1C(=O)COC1=O (stereo not drawn)
inactive: HCT-15 colon 103% | HT29 colon 62.7% | SNB-75 CNS 91% | SNB-19 CNS 99.3% | U251 CNS 85% | PC-3 prostate 74.3% | SK-MEL-5 melanoma 102% | LOX IMVI melanoma 93.2% | SK-MEL-28 melanoma 112%

CNC(=O)c1cc(Oc2ccc3nc(NC(=O)Nc4ccc(Cl)cc4)sc3c2)ccn1
inactive: HCT-15 colon 84.8% | HT29 colon 68.8% | SNB-75 CNS 50.6% | SNB-19 CNS 59.3% | U251 CNS 37.3% | PC-3 prostate 66% | SK-MEL-5 melanoma 73.3% | LOX IMVI melanoma 51.6%

CCCCC[C@H]1CC=C2C(=O)C=C[C@@H]2CC=CCCCC(=O)O[C@@H](CCCCC)CC=C2C(=O)C=C[C@@H]2CC=CCCCC(=O)O[C@@H](CCCCC)CC=C2C(=O)C=C[C@@H]2CC=CCCCC(=O)O1
inactive: SNB-75 CNS 48.7% [8.75 µM]
active: HCT-15 colon 7.88% [8.75 µM] | HT29 colon -12.4% [8.75 µM] | SNB-19 CNS 9.32% [8.75 µM] | U251 CNS -49.4% [8.75 µM] | PC-3 prostate -15.7% [8.75 µM] | SK-MEL-5 melanoma -76.7% [8.75 µM] | LOX IMVI melanoma -87.5% [8.75 µM] | SK-MEL-28 melanoma -48.7% [8.75 µM]

COc1ccc(C2C(C#N)=C(N)Oc3c2sc2c(F)cccc32)cc1 (stereo not drawn)
inactive: HCT-15 colon 24.4% | SNB-19 CNS 22.8% | U251 CNS 24.2% | PC-3 prostate 15.7% | SK-MEL-5 melanoma 22.5% | LOX IMVI melanoma 29.9% | SK-MEL-28 melanoma 60.5%
active: HT29 colon 7.77% | SNB-75 CNS 3.73%

O=S(=O)(NCCNc1cc(-c2cn(-c3ccccc3)nc2-c2cccc(O)c2)ccn1)c1cccc(F)c1
active: HCT-15 colon 5.71% | HT29 colon 7.47%
inactive: SNB-75 CNS 48.1% | SNB-19 CNS 51.5% | U251 CNS 32.3% | PC-3 prostate 25.4% | SK-MEL-5 melanoma 26.9% | LOX IMVI melanoma 36.5%

Cc1cc(C)c(NC(=O)c2sc3nc4c(cc3c2N)CCCC4)c(C)c1
inactive: HCT-15 colon 32.1% | HT29 colon 13.9% | SNB-75 CNS 18.5% | SNB-19 CNS 43.4% | U251 CNS 27.7% | PC-3 prostate 54% | SK-MEL-5 melanoma 50.1% | LOX IMVI melanoma 37.6%

CCN(CC)C(=O)CCCCCn1c2ccccc2c2c3c(c4c5ccccc5[nH]c4c21)C(=O)N(O)C3=O
active: HT29 colon -43.7% | LOX IMVI melanoma -59%
inactive: HCT-15 colon 45.9% | SNB-75 CNS 74.4% | SNB-19 CNS 47.2% | U251 CNS 10.5% | PC-3 prostate 30% | SK-MEL-5 melanoma 25.9%

CC(Cc1ccco1)C(=O)NC(N)=O (stereo not drawn)
inactive: HCT-15 colon 99.3% | HT29 colon 102% | SNB-75 CNS 91.8% | SNB-19 CNS 105% | U251 CNS 108% | PC-3 prostate 98.4% | SK-MEL-5 melanoma 98.6% | LOX IMVI melanoma 97.4% | SK-MEL-28 melanoma 105%

COC(=O)[C@]12CC[C@@H](C)[C@H](C)[C@@H]1C1=CC[C@@H]3[C@@]4(C)C[C@@H](OC(C)=O)[C@H](O)[C@@](C)(COC(C)=O)[C@@H]4[C@H](O)C[C@@]3(C)[C@]1(C)CC2
active: HCT-15 colon -79.4% | HT29 colon -84.1% | SNB-75 CNS -81.1% | SNB-19 CNS -82.6% | U251 CNS -94.2% | PC-3 prostate -95.1% | SK-MEL-5 melanoma -99.9% | LOX IMVI melanoma -100% | SK-MEL-28 melanoma -88.3%

O=S(=O)(NCCCNc1cc(-c2cn(-c3ccccc3)nc2-c2cccc(O)c2)ccn1)c1ccc(F)cc1
inactive: SNB-75 CNS 46.3% | SNB-19 CNS 57.4% | U251 CNS 31.3% | PC-3 prostate 23% | SK-MEL-5 melanoma 31.4% | LOX IMVI melanoma 18.9%
active: HCT-15 colon 6.54% | HT29 colon 0.761%

Cc1cc(N2CCN(C)CC2)nc(N(CCNc2ccnc3cc(Cl)ccc23)Cc2ccco2)n1
active: HT29 colon 5.75% | SK-MEL-5 melanoma -82% | LOX IMVI melanoma -5.64%
inactive: HCT-15 colon 18.1% | SNB-75 CNS 66.3% | SNB-19 CNS 36.8% | U251 CNS 39.3% | PC-3 prostate 34.8%

COc1cccc(-c2nn(-c3ccccc3)cc2-c2ccnc(NCCCNS(=O)(=O)c3cccc(F)c3)c2)c1
active: SK-MEL-5 melanoma -45.6%
inactive: HCT-15 colon 21.9% | HT29 colon 15.1% | SNB-75 CNS 55.4% | SNB-19 CNS 42.8% | U251 CNS 27.5% | PC-3 prostate 11.9% | LOX IMVI melanoma 27.5%

CC(=O)O[C@@H]1CCN2C(=O)N(C)c3ccccc3[C@@H]2C1
inactive: HCT-15 colon 103% | HT29 colon 104% | SNB-75 CNS 89% | SNB-19 CNS 98.3% | U251 CNS 102% | PC-3 prostate 89.1% | SK-MEL-5 melanoma 104% | LOX IMVI melanoma 98.6%

C=C1C(=O)O[C@H]2[C@H]1CC/C(Cn1cc(-c3ccc(OC)cc3)nn1)=C\CC[C@@]1(C)O[C@@H]21
active: HCT-15 colon -71.4% | HT29 colon -82% | LOX IMVI melanoma -79.3%
inactive: SNB-75 CNS 91.4% | SNB-19 CNS 69.5% | U251 CNS 23% | PC-3 prostate 39.4% | SK-MEL-5 melanoma 41.8%

COc1cc2c3c(c4c5ccccc5[nH]c4c2c(OC)c1OC)C(=O)N(O)C3=O
inactive: HCT-15 colon 45.8% | HT29 colon 52.1% | SNB-75 CNS 72.6% | SNB-19 CNS 54.5% | U251 CNS 28% | PC-3 prostate 43.8% | SK-MEL-5 melanoma 11.1% | LOX IMVI melanoma 26.3%

COc1ccc2[nH]c(-c3ccc(Cl)cc3)cc(=O)c2c1
inactive: HCT-15 colon 96.4% | HT29 colon 96.3% | SNB-75 CNS 93.4% | SNB-19 CNS 96% | U251 CNS 96.7% | PC-3 prostate 88% | SK-MEL-5 melanoma 95.6% | LOX IMVI melanoma 100% | SK-MEL-28 melanoma 104%

CCCCC(=O)OC1CCCCC1C (stereo not drawn)
inactive: HCT-15 colon 108% | HT29 colon 88.2% | SNB-75 CNS 87.6% | SNB-19 CNS 100% | U251 CNS 85.6% | PC-3 prostate 68.1% | SK-MEL-5 melanoma 91.2% | LOX IMVI melanoma 97.9% | SK-MEL-28 melanoma 98.4%

O=C(CCCCCn1c2ccccc2c2c3c(c4c5ccccc5[nH]c4c21)C(=O)N(O)C3=O)N1CCOCC1
inactive: HCT-15 colon 49.2% | SNB-75 CNS 87% | SNB-19 CNS 47.3% | U251 CNS 33.9% | PC-3 prostate 26.5%
active: HT29 colon 0.235% | SK-MEL-5 melanoma 0.765% | LOX IMVI melanoma -16.8%

— PubChem BioAssay (NCI)
